“And” between values parts separate entries of the source, which are not always exact repeats. Identical values can stand only once. The source made the active and inactive calls. Cut-off read from the data, not from the text of the source, unless noted: active = inhibition above about 80%; inactive = the rest.
How the values were obtained:
[1] = ICB984 medulloblastoma cell growth inhibition, synergistic combos for chromothripsis tumors, cisplatin or BGB combos (AID 1671451; call rule not given here;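 note: cells exposed for 96 hours before readout; 0% = vehicle DMSO and 100% = killing by high DMSO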); settings: ICB984 medulloblastoma cells, drug combinations, stronger effect = higher value
[2] = LFS_MB_1R medulloblastoma cell growth inhibition, synergistic combos for chromothripsis tumors, cisplatin or BGB combos (AID 1671452); settings: LFS_MB_1R medulloblastoma cells, stronger effect = higher value;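 note: cells exposed for 96 hours before readout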
[3] = HTB85 osteosarcoma cell growth inhibition, synergistic combos for chromothripsis tumors, BGB or cisplatin IC20 combos (AID 1671453); settings: HTB85 osteosarcoma cells, drug combinations, stronger effect = higher value;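 note: cells exposed for 96 hours before readout; 0% = vehicle DMSO and 100% = high DMSO killing control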
[4] = CRL2098 osteosarcoma cell growth inhibition, synergistic combos for chromothripsis tumors, BGB or cisplatin IC20 combos (AID 1671454); settings: CRL2098 osteosarcoma cells, drug combinations, stronger effect = higher value;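 note: cells exposed for 96 h before readout; 0% = vehicle DMSO and 100% = killing by high DMSO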
[5] = HD-MB03 medulloblastoma cell growth inhibition, synergistic combos for chromothripsis tumors, BGB or cisplatin IC20 combos (AID 1671455; in the data active = inhibition above about 83%;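 note: 0% = vehicle DMSO and 100% = high DMSO as cytotoxic control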); settings: HD-MB03 medulloblastoma cells, stronger effect = higher value
[6] = UWB1.289 ovarian carcinoma cell growth inhibition, synergistic combos for chromothripsis tumors, BGB or cisplatin combos (AID 1671456); settings: UWB1.289 ovarian carcinoma cells, stronger effect = higher value;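 note: cells exposed to compound for four days; 0% = vehicle DMSO and 100% = killing by high DMSO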
[7] = LFS_MB_2R medulloblastoma cell growth inhibition, synergistic combos for chromothripsis tumors, cisplatin combos (AID 1671457); settings: LFS_MB_2R medulloblastoma cells, stronger effect = higher value;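 note: cells exposed to compound for four days before readout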
[8] = MDA-MB-436 breast carcinoma cell growth inhibition, synergistic combos for chromothripsis tumors, BGB or cisplatin combos (AID 1671458; call rule not given here;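 note: cells exposed for 96 hours; 0% = vehicle DMSO and 100% = killing by high DMSO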); settings: MDA-MB-436 breast carcinoma growth inhibition, drug combinations, stronger effect = higher value
[9] = UWB1.289_BRCA1 ovarian cancer growth, cell-based, BGB or cisplatin combinations (AID 1671459); settings: UWB1.289 BRCA1 ovarian carcinoma, drug combinations, stronger effect = higher value
[10] = human astrocyte viability loss, single and combined drugs, cytotoxicity control for chromothriptic childhood tumor combination screen, cell-based, BGB or cisplatin IC20 combos (AID 1671460); settings: Human astrocytes, drug combinations, stronger effect = higher value;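 note: cells exposed to compounds for 96 hours before viability readout; 0% = vehicle and 100% = killing control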
[11] = growth inhibition of BT084 medulloblastoma cells, cell-based, ICGC_MB145, cisplatin and BGB IC40 combos (AID 1671461); settings: drug combinations, stronger effect = higher value;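 note: cells exposed to drugs for 96 hours; 0% = vehicle DMSO and 100% = high DMSO full killing control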
[12] = growth inhibition of RCMB18 medulloblastoma cells, cell-based, cisplatin and BGB IC40 combos (AID 1671462); settings: stronger effect = higher value;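 note: cells exposed to compound for four days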
[13] = growth inhibition of CRL1545 osteosarcoma cells, cell-based, cisplatin and BGB IC20 combos (AID 1671464); settings: stronger effect = higher value;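 note: cells exposed to compound for 96 hours before readout; 0% = vehicle DMSO and 100% = high DMSO killing control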
[14] = measured here: combination with cisplatin, at 0.5 µM
[15] = measured here: combination with cisplatin, at 5 µM

SMILES: C/C(=C\C(=O)Nc1ccccc1C(=O)O)c1ccc2ccccc2c1
- inhibition ([1]; BGB IC40 combo, at 0.05 µM): -10.6% and -21.5%
- inhibition ([1]; at 0.5 µM): -6.99% (inactive) and -24.5% (inactive)
- inhibition ([1]; cisplatin combo, at 0.05 µM): -10.6% and -25.9%
- inhibition ([1]; cisplatin combo, at 0.5 µM): -7.39% and -29.2%
- inhibition ([1]; cisplatin combo, at 5 µM): 6.72% and -34%
- inhibition ([1]; measured here: 5 uM single agent, at 5 µM): -9.64% and -30.6%
- inhibition ([2]; at 0.5 µM): -15% (inactive) and -22.4% (inactive)
- inhibition ([2]; measured here: combination with BGB IC40, at 0.05 µM): -9.05% and -43.4%
- inhibition [2, 14]: -18.5% and -27.8%
- inhibition [2, 15]: -22.6% and -72.2%
- inhibition ([3]; at 0.5 µM): -22.4% (inactive) and -26.8% (inactive)
- inhibition ([3]; measured here: with BGB IC20, at 0.5 µM): -27.7% and -32.5%
- inhibition ([3]; measured here: with BGB IC20, at 5 µM): -14.9% and -24.4%
- inhibition ([3]; measured here: with cisplatin IC20, at 0.5 µM): -22.7% and -28.1%
- inhibition ([3]; measured here: with cisplatin IC20, at 5 µM): -19.8% and -17.3%
- inhibition ([3]; single agent, at 5 µM): -20.6% and -16.3%
- inhibition ([4]; at 0.5 µM): -36.1% (inactive) and -95.9% (inactive)
- inhibition ([4]; measured here: combination with BGB at IC20, at 0.5 µM): -28.4% and -70.2%
- inhibition ([4]; measured here: combination with cisplatin at IC20, at 0.5 µM): -47.6% and -160%
- inhibition ([5]; at 0.5 µM): -6.95% (inactive) and -18.5% (inactive)
- inhibition ([5]; measured here: combo with BGB at IC20, at 0.5 µM): -7.43% and -31.2%
- inhibition ([5]; measured here: combo with cisplatin at IC20, at 0.5 µM): -10.4% and -19.6%
- inhibition ([6]; at 0.5 µM): 9.98% (inactive) and -21.6% (inactive)
- inhibition ([6]; measured here: inhibition with BGB combination, at 0.05 µM): 3.22% and -36.6%
- inhibition ([6]; measured here: inhibition with cisplatin combination, at 0.05 µM): -9.11% and -30.4%
- inhibition ([7]; at 0.5 µM): -3.77% (inactive) and -16.3% (inactive)
- inhibition [7, 14]: 1.51% and -14.7%
- inhibition [7, 15]: 6.83% and -4.92%
- inhibition ([8]; at 0.5 µM): -3.17% (inactive) and -21% (inactive)
- inhibition ([8]; measured here: BGB combination, at 0.5 µM): -3.42% and -32.5%
- inhibition ([8]; measured here: BGB combination, at 5 µM): -2.03% and -11.9%
- inhibition ([8]; measured here: cisplatin combination, at 0.5 µM): -4.64% and -12.8%
- inhibition ([8]; measured here: cisplatin combination, at 5 µM): -4.62% and -6.3%
- inhibition ([9]; BGB combination, concentration series, at 5 µM): -7.61% and -2.79%
- inhibition ([9]; at 0.5 µM): -8.12% (inactive) and -20.7% (inactive)
- inhibition ([9]; cisplatin combination, concentration series, at 5 µM): 1.63% and -4.56%
- inhibition ([10]; at 0.5 µM): -12.6% (inactive) and 0.11% (inactive)
- inhibition ([10]; measured here: combo with BGB IC20, at 0.5 µM): -9.38% and 5.29%
- inhibition ([10]; measured here: combo with cisplatin IC20, at 0.5 µM): -22.2% and -3.59%
- inhibition ([11]; at 0.5 µM): -6.83% (inactive) and -5.19% (inactive)
- inhibition ([11]; cisplatin combination, at 0.5 µM): -15% and -25.6%
- inhibition ([11]; cisplatin combination, at 5 µM): -24.9% and -2.65%
- inhibition ([11]; measured here: BGB IC40 combination 0.05 uM, at 0.05 µM): -17.8% and 7.75%
- inhibition ([11]; single agent, at 5 µM): 11.2% and -10.1%
- inhibition ([12]; at 0.5 µM): -1.42% (inactive) and -24.1% (inactive)
- inhibition ([12]; cisplatin combo, at 5 µM): 5.73% and -10.2%
- inhibition ([12]; measured here: BGB IC40 combination, at 0.05 µM): -5.49% and -16.6%
- inhibition [12, 14]: -31.4% and -50.1%
- inhibition ([12]; single agent, at 5 µM): -4.52% and -12.1%
- inhibition ([13]; at 0.5 µM): -35.2% (inactive) and -65.1% (inactive)
- inhibition ([13]; measured here: with BGB IC20 combination, at 0.5 µM): -24.4% and -56.6%
- inhibition ([13]; measured here: with cisplatin IC20 combination, at 0.5 µM): -40.6% and -72.1%
- inhibition ([13]; single agent, at 0.05 µM): -15.5% and -44.7%
- inhibition ([13]; single agent, at 5 µM): -12.5% and -53.7%
